# Measurements: ChEMBL document CHEMBL2218924, “A broad activity screen in support of a chemogenomic map for kinase signalling research and drug discovery” (Biochem J, 2013)
# What was measured:
# [1] = target: T1, Ephrin type-A receptor 3 (Homo sapiens) (UniProt P29320); settings: at 10 µM
# T1 sequence (whole entry): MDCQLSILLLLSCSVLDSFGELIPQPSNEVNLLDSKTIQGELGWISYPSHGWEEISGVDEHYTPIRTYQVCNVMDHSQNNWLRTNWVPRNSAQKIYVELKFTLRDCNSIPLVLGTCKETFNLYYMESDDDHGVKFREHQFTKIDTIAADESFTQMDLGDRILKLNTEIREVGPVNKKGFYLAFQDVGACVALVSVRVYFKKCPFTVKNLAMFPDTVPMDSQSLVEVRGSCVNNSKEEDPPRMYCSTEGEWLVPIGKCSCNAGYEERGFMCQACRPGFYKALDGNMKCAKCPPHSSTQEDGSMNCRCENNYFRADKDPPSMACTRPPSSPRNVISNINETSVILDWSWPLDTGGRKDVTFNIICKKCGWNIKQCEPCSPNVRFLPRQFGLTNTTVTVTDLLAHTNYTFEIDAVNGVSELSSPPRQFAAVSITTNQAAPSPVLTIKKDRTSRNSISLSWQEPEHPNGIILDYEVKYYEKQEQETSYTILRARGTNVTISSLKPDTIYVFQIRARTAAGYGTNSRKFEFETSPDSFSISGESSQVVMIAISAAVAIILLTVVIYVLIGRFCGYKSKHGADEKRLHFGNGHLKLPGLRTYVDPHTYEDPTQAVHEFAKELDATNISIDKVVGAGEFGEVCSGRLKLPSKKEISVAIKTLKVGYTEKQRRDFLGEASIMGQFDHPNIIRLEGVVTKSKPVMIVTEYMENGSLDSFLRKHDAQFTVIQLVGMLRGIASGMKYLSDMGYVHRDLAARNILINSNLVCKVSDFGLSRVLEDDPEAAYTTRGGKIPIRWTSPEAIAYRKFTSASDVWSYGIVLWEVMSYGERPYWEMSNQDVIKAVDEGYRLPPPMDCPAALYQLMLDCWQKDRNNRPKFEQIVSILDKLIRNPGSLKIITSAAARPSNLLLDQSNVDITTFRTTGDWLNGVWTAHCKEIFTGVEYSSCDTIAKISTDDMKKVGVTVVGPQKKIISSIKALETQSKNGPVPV
# [2] = target: Ephrin type-A receptor 4 (Homo sapiens) (UniProt P54764); settings: at 1 µM
# [3] = target: Ephrin type-A receptor 4 (Homo sapiens) (UniProt P54764); settings: at 10 µM
# [4] = target: Ephrin type-A receptor 5 (Homo sapiens) (UniProt P54756); settings: at 1 µM
# [5] = target: Ephrin type-A receptor 5 (Homo sapiens) (UniProt P54756); settings: at 10 µM
# [6] = target: Ephrin type-A receptor 7 (Homo sapiens) (UniProt Q15375); settings: at 1 µM
# [7] = target: Ephrin type-A receptor 7 (Homo sapiens) (UniProt Q15375); settings: at 10 µM
# [8] = target: T2, Ephrin type-A receptor 8 (Homo sapiens) (UniProt P29322); settings: at 1 µM
# T2 sequence (whole entry): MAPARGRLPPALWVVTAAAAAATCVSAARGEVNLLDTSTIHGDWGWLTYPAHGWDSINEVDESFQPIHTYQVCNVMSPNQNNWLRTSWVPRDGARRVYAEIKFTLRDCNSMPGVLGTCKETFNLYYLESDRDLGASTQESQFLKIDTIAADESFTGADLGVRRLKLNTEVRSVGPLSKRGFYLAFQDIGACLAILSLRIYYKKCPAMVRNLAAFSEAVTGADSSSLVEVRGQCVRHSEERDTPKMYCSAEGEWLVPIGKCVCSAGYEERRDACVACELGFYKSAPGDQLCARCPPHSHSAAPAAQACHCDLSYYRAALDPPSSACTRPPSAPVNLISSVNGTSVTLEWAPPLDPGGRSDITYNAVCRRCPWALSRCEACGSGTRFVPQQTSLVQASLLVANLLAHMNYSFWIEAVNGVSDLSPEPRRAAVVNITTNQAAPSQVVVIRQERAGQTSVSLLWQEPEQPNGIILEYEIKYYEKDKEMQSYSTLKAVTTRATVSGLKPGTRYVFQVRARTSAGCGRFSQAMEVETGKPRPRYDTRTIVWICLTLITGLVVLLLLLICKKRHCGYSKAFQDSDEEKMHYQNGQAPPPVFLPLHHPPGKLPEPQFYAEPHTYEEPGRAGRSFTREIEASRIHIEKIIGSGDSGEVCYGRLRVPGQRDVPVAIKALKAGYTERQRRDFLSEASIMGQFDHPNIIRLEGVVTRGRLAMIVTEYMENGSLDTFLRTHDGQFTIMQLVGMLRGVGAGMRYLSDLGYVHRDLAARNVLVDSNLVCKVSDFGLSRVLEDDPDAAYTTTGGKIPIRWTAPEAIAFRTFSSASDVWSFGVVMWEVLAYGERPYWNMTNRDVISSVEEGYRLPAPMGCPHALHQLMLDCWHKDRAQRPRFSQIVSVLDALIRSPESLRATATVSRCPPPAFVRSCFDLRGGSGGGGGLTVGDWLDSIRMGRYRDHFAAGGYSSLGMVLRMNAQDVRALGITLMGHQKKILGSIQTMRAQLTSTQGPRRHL
# [9] = target: T2, Ephrin type-A receptor 8 (Homo sapiens); settings: at 10 µM
# [10] = target: T3, Ephrin type-B receptor 1 (Homo sapiens) (UniProt P54762); settings: at 1 µM
# T3 sequence (whole entry): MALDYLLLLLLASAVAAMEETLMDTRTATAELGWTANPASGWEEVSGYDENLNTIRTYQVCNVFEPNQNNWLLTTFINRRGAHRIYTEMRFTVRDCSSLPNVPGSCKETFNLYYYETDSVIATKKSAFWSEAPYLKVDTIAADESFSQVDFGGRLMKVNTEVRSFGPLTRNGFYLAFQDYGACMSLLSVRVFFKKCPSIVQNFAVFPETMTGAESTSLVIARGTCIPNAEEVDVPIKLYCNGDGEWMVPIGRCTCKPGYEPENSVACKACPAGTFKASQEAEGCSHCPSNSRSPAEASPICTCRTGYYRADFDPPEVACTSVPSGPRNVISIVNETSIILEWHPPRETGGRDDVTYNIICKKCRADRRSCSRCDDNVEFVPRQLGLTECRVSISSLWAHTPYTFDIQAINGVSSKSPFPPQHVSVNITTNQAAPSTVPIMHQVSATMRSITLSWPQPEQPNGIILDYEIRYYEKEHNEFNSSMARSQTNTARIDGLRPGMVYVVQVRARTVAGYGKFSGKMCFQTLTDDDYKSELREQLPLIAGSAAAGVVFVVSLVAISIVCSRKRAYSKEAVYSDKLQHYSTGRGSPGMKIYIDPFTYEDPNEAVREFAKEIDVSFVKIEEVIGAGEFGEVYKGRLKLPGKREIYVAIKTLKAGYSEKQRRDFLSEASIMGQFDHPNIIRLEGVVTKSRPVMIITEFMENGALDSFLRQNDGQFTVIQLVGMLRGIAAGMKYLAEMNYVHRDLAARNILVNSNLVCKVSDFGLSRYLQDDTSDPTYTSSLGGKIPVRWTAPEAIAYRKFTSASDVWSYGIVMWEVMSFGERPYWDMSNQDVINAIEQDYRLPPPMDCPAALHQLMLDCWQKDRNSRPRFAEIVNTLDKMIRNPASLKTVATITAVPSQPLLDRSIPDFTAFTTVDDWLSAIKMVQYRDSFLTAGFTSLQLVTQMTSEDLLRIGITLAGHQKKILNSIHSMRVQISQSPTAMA
# Ephrin type-A receptor 7 (Homo sapiens), sequence (Q15375 28-998 limits assumed): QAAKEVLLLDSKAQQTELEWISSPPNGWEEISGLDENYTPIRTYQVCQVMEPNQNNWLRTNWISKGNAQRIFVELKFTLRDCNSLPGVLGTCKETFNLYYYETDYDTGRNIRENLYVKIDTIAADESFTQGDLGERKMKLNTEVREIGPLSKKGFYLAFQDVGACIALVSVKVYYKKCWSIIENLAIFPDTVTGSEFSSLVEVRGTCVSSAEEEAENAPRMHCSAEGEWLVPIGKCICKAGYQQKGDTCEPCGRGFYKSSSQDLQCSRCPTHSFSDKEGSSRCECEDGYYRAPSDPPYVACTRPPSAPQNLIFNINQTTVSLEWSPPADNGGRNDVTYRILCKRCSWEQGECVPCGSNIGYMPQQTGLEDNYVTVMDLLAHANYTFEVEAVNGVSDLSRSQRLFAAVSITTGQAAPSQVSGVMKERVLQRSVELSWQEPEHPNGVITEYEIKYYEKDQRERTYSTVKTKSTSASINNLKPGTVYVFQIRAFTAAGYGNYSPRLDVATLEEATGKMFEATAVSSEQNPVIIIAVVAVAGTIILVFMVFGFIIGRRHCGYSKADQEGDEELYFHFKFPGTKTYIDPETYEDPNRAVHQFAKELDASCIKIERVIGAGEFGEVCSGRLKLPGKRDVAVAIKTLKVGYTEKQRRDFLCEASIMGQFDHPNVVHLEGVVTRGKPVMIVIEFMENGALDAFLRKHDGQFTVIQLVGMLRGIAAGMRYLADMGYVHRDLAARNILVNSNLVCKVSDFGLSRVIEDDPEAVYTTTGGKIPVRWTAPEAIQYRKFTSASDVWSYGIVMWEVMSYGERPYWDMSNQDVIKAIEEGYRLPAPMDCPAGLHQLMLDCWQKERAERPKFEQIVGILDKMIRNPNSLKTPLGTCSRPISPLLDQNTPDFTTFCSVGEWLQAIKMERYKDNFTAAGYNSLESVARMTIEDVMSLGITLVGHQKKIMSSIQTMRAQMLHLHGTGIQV
# Ephrin type-A receptor 4 (Homo sapiens), sequence (P54764 whole entry): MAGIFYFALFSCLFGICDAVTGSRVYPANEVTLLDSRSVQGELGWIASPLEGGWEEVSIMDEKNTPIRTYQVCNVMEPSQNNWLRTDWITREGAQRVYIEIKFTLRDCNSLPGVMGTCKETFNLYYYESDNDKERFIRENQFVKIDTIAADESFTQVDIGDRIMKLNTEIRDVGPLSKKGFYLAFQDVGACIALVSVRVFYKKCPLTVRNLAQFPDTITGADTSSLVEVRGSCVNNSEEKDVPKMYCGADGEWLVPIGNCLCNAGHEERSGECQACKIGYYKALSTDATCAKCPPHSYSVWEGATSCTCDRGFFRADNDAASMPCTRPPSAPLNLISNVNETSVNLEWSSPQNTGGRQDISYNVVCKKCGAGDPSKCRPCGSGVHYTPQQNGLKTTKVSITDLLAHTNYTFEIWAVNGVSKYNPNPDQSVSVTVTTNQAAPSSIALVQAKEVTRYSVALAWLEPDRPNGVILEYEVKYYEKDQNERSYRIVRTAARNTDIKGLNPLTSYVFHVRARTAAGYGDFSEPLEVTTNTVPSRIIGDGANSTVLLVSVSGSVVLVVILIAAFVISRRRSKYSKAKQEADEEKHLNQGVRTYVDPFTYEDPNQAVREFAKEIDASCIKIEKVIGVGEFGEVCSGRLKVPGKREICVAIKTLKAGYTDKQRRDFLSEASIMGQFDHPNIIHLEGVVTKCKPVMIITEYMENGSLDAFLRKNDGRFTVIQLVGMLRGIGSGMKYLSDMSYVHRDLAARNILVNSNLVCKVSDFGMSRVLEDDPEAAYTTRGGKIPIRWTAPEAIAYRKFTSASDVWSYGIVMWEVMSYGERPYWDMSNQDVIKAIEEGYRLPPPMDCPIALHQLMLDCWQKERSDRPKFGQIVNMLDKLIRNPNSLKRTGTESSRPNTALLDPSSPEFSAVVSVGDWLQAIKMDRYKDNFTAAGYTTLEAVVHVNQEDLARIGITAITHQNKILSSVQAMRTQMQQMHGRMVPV
# Ephrin type-A receptor 5 (Homo sapiens), sequence (P54756 whole entry): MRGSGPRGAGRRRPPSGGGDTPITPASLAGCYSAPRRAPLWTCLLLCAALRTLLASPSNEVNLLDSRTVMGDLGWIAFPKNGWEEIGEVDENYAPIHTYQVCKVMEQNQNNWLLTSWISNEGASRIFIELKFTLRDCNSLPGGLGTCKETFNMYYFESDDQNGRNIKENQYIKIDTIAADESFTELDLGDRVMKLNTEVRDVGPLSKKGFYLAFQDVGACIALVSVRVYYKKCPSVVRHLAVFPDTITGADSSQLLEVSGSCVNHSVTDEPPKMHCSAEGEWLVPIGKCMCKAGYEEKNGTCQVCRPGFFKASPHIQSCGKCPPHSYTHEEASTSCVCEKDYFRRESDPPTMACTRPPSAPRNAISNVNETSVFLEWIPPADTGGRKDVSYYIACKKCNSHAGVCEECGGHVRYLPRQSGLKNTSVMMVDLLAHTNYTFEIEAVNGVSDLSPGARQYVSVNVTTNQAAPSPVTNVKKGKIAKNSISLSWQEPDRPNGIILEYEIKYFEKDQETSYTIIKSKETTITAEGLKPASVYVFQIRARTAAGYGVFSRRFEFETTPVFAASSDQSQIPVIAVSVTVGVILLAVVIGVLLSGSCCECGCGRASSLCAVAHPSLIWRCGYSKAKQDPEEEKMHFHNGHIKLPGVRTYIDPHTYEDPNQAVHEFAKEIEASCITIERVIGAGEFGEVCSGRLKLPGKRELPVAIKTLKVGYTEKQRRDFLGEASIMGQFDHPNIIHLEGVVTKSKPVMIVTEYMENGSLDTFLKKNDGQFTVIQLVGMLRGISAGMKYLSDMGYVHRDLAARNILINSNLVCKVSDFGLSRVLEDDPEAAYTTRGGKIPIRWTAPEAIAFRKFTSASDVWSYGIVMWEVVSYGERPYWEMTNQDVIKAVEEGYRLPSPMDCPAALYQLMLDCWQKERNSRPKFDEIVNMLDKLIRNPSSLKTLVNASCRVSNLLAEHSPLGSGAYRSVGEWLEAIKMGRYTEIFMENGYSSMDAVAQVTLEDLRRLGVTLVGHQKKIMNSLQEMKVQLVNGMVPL
structure (smiles),measurement,setting,value
O=C1Nc2cc(Br)ccc2/C1=C1/Nc2ccccc2/C1=N\O,residual activity,[1],3%
same,residual activity,[2],109%
same,residual activity,[3],98%
same,residual activity,[4],37%
same,residual activity,[5],42%
same,residual activity,[6],68%
same,residual activity,[7],20%
same,residual activity,[8],69%
same,residual activity,[9],82%
same,residual activity,[10],34%
